Hits are enriched below; roughly 4.6% of the tested compounds scored in any of these assays.
TRHR ag – qHTS for Small Molecule Agonists and Allosteric Enhancers of Human TRH Receptor: Primary Screen for Agonists. Thyrotropin-releasing hormone receptor (Homo sapiens), P34981. TRHR cells, calcium flux fluo-8, FDSS agonist mode. activation, % at 2 µM. 0.18% of 360,000 active; further: 0% is about no effect
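Agonist-mode FDSS calcium read (Ex 480/Em 530, 1 s cycles) in 1536-well TRHR cells with fluo-8 dye, after 10-cycle baseline and 23 nL compound addition; TRH at EC20 (10 nM final) added afterwards for the enhancer phase.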
D1 antag – Antagonist of Human D 1 Dopamine Receptor: qHTS | D(1A) dopamine receptor (Homo sapiens), P21728 | AID 504652, 2011 | HEK293 TREx D1 cells, calcium flux, dopamine EC80; stronger effect = lower value | activity change, negative = inhibition, % at 10 µM | 3.2% of 360,000 active; in the data active means activity change below about -30%; further: on the % scale 0 is the no-effect control and ±100 the full control effect
Target sequence (P21728 whole entry, looked up): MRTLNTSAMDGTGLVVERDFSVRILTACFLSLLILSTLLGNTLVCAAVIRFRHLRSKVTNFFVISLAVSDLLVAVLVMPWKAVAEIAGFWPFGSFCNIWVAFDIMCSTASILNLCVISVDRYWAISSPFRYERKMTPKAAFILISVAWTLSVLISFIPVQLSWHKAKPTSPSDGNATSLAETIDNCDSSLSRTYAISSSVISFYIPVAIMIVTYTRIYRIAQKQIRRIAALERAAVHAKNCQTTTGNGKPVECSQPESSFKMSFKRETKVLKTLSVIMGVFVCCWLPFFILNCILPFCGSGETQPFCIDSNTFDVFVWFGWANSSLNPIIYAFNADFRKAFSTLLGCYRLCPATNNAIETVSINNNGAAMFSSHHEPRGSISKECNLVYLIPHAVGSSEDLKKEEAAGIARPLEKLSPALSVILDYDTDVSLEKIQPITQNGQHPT
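Using tetracycline-induced force-coupled D1 Hek293 cells and a calcium dye, signals were followed for 180 s after compound, then for 180 s after EC80 dopamine, to detect inhibitors.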
D1 PAM – Potentiators of Human D1 Dopamine Receptor: qHTS | D(1A) dopamine receptor (Homo sapiens), P21728 | HEK293 TREx D1 cells, calcium flux, dopamine EC20 potentiation | potentiation, % at 10 µM | 0.036% of 360,000 active | AID 504651, 2011; in the data active means potentiation above about 30%; further: 0% is about no effect
TRHR enhancer – qHTS for Small Molecule Agonists and Allosteric Enhancers of Human TRH Receptor: Primary Screen for Enhancers. Thyrotropin-releasing hormone receptor (Homo sapiens), P34981. TRHR cells, fluo-8 calcium fluorescence, EC20 TRH enhancement. 0.66% of 360,000 active. enhancement, % at 2 µM. AID 493056, 2011; in the data active means enhancement above about 30%; further: 0% is about no effect
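TRHR-expressing cells loaded with fluo-8 calcium dye were read kinetically (ex 480/em 530) during compound addition, then stimulated with an EC20 of TRH (10 nM final). Enhancement of the Gq-mediated intracellular calcium response was scored.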
D1 ag – Allosteric Agonists of the Human D1 Dopamine Receptor: qHTS | HEK293 T-REx D1 cells, calcium flux, agonist mode | activation, % at 2 µM | 1% of 360,000 active | AID 504660, 2011; further: 0% is about no effect
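Tetracycline-induced HEK293 TREx D1 cells, force-coupled to calcium signalling, were dye-loaded with a no-wash calcium kit. Compound was pin-added after a 10 s baseline. Fluorescence was read kinetically at 1 cycle/s for 180 s, with calcium rises flagged as agonism.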
Active calls of the source: *; / = no result shown. Unless noted, no stated cut-off is given here; in the data, active means activation above about 30%; inactive means the rest.

SMILES | TRHR ag | D1 antag | D1 PAM | TRHR enhancer | D1 ag
COc1cc(NC(=O)CSc2nc3ccccc3nc2Cc2ccccc2OC)cc(OC)c1 | 1 | 0 | 2 | -1 | 5
COc1ccc(S(=O)(=O)N(CC(=O)Nc2ccc(Br)cc2)Cc2ccccc2)cc1 | 2 | -6 | -2 | -2 | 9
O=C1C(c2cccc(Br)c2)N(CCc2ccccc2)C(=O)CN1C1CCCCC1 (stereo unspecified) | -1 | -33* | -1 | 6 | -2
COc1cc(/C=C/c2ccc3cccc(OC)c3n2)c(OC(C)=O)c([N+](=O)[O-])c1 | 0 | -32* | -8 | -2 | 4
Cc1ccc(SC(C)C(=O)N2CCCC2)cc1 (stereo unspecified) | 0 | -35* | -7 | -5 | 0
COc1ccc(CN(Cc2ccco2)C(=O)c2ccccc2F)cc1 | -1 | 6 | 3 | -3 | 1
O=C(CC(=O)Nc1ccccc1[N+](=O)[O-])Nc1ccccc1[N+](=O)[O-] | 0 | -34* | -7 | -2 | 11
OCCNCC(O)Cn1c2ccccc2c2ccccc21 (stereo unspecified) | 0 | 4 | -3 | 3 | 3
CN(C)CC/C=C1\c2cc(F)ccc2CSc2ccccc21 | 2 | -93* | -6 | -1 | 23
Cc1ccc(C)c(N2CCN(CCCNC(=O)Cn3cc4c(n3)CCC(C)C4)CC2)c1 (stereo unspecified) | 0 | -2 | -6 | 7 | 48*
O=C(COc1cccc(Cl)c1)NCC(c1cccs1)N1CCOCC1 (stereo unspecified) | -1 | -35* | -6 | 4 | 1
COc1cc2cc(C(=O)O)n(C)c2c(OC)c1OC | 1 | -37* | -3 | 14 | 6
Cc1ccc2nc(SCC(=O)N3CCC(Cc4ccccc4)CC3)nc(=O)n2c1 | 0 | -23 | 1 | 10 | 8
COc1ccccc1N(CC(=O)NCCSc1ccccc1)S(C)(=O)=O | 0 | -6 | 3 | -2 | -1
COc1ccc(CSCCNC(=S)Nc2ccccc2)cc1Cl | 0 | -33* | -8 | -3 | 18
O=C(Nc1nnc(SCc2ccccc2)s1)C1=COCCO1 | 1 | -4 | -4 | -5 | 4
COc1ccc(Nc2nn3c(=O)c4cc5c(cc4nc3s2)OCO5)c(OC)c1 | 0 | -19 | 0 | 0 | 1
O=C1CCCC2=C1C(c1ccc(O)c(O)c1)c1c(ccc3ncccc13)N2 (stereo unspecified) | -1 | 32 | -1 | 5 | 1
COc1ccc(-c2nnn(CC(=O)N(CCCN3CCOCC3)C(C(=O)NC3CCCC3)c3ccco3)n2)cc1 (stereo unspecified) | -1 | -32* | 1 | -1 | 4
COc1ccccc1C(=O)NNC(=S)Nc1ccccc1 | 0 | -31* | -3 | 0 | 5
O=C(Nc1c(Cl)cccc1Cl)c1cccc2c1C(=O)N(C1CCCCC1)C2 | 0 | -8 | 6 | -1 | 2
Cc1ccc(OCC(=O)NNC(=S)NC(=O)c2cccs2)c(C)c1 | 0 | 7 | -1 | 4 | 18
COC(C(=O)Nc1ccc(S(=O)(=O)Nc2c(C)cccc2C)cc1)c1ccccc1 (stereo unspecified) | 2 | 8 | -1 | -5 | 35*
CCOC(=O)c1ccc(N2C(=O)c3n[nH]c(-c4ccco4)c3C2c2cccc(O)c2)cc1 (stereo unspecified) | 1 | 35 | 6 | 19 | 2
O=S(=O)(c1ccc2c(c1)OCCO2)N1CCN(S(=O)(=O)c2ccc(F)cc2F)CC1 | 0 | 8 | -4 | 1 | 3
O=C(Nc1ccc(O)cc1)C1CC=CCC1 (stereo unspecified) | 0 | -100* | -7 | 0 | 4
COc1ccc(NC(=O)NNS(=O)(=O)c2ccc(Br)cc2)cc1 | -1 | 5 | 2 | -5 | 12
CC(C)COc1ccc(C(=O)CCN2CCCCC2)cc1 | 7 | -23 | -4 | -9 | 19
Cc1ccc(CNC(=O)c2ccc(N3CCc4ccccc43)c([N+](=O)[O-])c2)cc1 | 0 | -10 | -2 | -7 | 1

Bioassay records as filed in PubChem BioAssay.
